# Screens (PubChem BioAssay)
# T cruzi growth-1: T. cruzi proliferation inhibition; T. cruzi beta-gal in NIH3T3, GalScreen luminescence, 90 h; inhibition, % at 8.34 µM; 77,000 compounds, 5.9% hits; AID 624255;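 active means mean inhibition above about 93%, with at least 55% of replicates each passing it, limit read from the data, passing the limit was not always enough; inconclusive means only one of those two conditions holds; inactive means neither condition holds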
# C diff growth: blocks growth of Clostridium difficile | 86,000 compounds, 0.25% hits | Clostridium difficile clinical isolate growth, OD600, 24 h; active compounds read low | AID 1259249 | growth activity, negative = inhibition, % at 16 µg/mL (by protocol);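 active means mean growth activity at or below -80% and every replicate also at or below -80%; inconclusive means mean at or below -80% but some replicate above -80%; inactive means mean growth activity above -80%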;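 further: 0% = DMSO wells and -100% = levofloxacin 16 µg/mL wells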
# Pf Dd2 inh: inhibitors of Plasmodium falciparum Dd2 growth | P. falciparum Dd2 growth, SYBR Green, 72 h; active compounds read low | activity change, % at 10 µM | 94,000 compounds, 2.3% hits | AID 1159554; in the data active means activity change below about -80%; inconclusive means no clear call, values can overlap the other calls
# T cruzi growth-2: inhibitors of T. cruzi proliferation. shares compounds with T cruzi growth-1. T. cruzi beta-gal in NIH3T3, GalScreen luminescence, 90 h. inhibition, % at 8.35 µM. 5,600 compounds, 72% hits;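 active means mean replicate inhibition above about 95% and at least 55% of replicates individually reaching it, limit read from the data; inconclusive means only one of the two criteria is met; inactive means neither criterion is met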
# T cruzi growth-3: Trypanosoma cruzi proliferation inhibition. shares compounds with T cruzi growth-1. T. cruzi beta-gal in NIH3T3, GalScreen luminescence, 90 h. inhibition, % at 2.09 µM. 5,600 compounds, 21% hits. AID 651740;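 active means mean inhibition above about 95%, with at least 55% of replicates also reaching it, limit read from the data; inconclusive means meets just one of the two conditions; inactive means meets neither condition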;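 further: plate controls were neutral control median for no effect and positive control median for full effect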
# 3T3 cytotox: kills mouse NIH/3T3 fibroblasts; 5,600 compounds, 14% hits; NIH/3T3 viability, CellTiter-Glo ATP luminescence, 90 h; cytotoxicity (signal decrease), % at 8.35 µM; AID 651742; shares compounds with T cruzi growth-1;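 active means mean signal decrease across replicates above about 35% based on untreated-well scatter, with enough replicates individually passing, limit read from the data; inconclusive means no rule stated though some were filed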;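 further: 0% = median of neutral control wells and 100% = median of positive control wells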
# 3T3 cytotox 2: NIH/3T3 (mouse) viability loss | shares compounds with T cruzi growth-1 | NIH/3T3 viability, CellTiter-Glo ATP luminescence, 90 h | inhibition, % at 24.9 µM | 5,600 compounds, 56% hits | AID 651744;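 active means mean loss of cell viability signal at or above a set limit, and enough replicates individually reaching it; inconclusive means meets only the mean limit or only the replicate share; inactive means meets neither condition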;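 further: 0% = median of neutral control wells and 100% = median of positive control wells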
# * hit, by the source's call; ? = inconclusive; nt = not tested or not shown. Rows were chosen to be rich in hits. Some 6.8% of all compounds tested hit in one or more screens of this group.
SMILES,T cruzi growth-1,C diff growth,Pf Dd2 inh,T cruzi growth-2,T cruzi growth-3,3T3 cytotox,3T3 cytotox 2
C[C@@H]1CCCCO[C@H](CN(C)C(=O)Nc2ccc3c(c2)OCO3)[C@@H](C)CN([C@@H](C)CO)C(=O)c2cc(NC(=O)C3CCCCC3)ccc2O1,47,-1,-64,nt,nt,nt,nt
CN1C(=O)c2cc(NC(=O)c3ccc(Cl)cc3)ccc2OC[C@H]2O[C@@H](CC(=O)NCc3cccc(F)c3)CC[C@H]21,91,14,-8,nt,nt,nt,nt
CO[C@@H]1CN(C)C(=O)c2ccc(NS(=O)(=O)c3cccc(F)c3)cc2OC[C@H](C)N(Cc2cc(F)ccc2F)C[C@@H]1C,nt,nt,-23,nt,nt,nt,nt
C[C@H]1CN([C@@H](C)CO)C(=O)c2cccc(NC(=O)Nc3cccc4ccccc34)c2O[C@H]1CN(C)Cc1ccc(C(=O)Nc2ccccc2N)cc1,nt,11,?,nt,nt,nt,nt
COc1ccc(NC(=O)Nc2ccc3c(c2)C(=O)N([C@H](C)CO)C[C@@H](C)[C@H](CN(C)C(=O)Nc2ccc(F)cc2)OCCCC[C@@H](C)O3)cc1,112*,1,-27,98*,104*,-6,-10
C[C@@H]1CN([C@H](C)CO)S(=O)(=O)c2ccc(C#CC3CCCC3)cc2O[C@H]1CN(C)C(=O)c1cccc(F)c1,123*,nt,-85*,101*,90,5,103*
CC(C)C#Cc1ccc([C@@H]2[C@H]3CN(C(=O)c4ccc5c(c4)OCO5)CCCCN3[C@H]2CO)cc1,39,5,-8,nt,nt,nt,nt
N#C[C@@H]1[C@@H](c2ccc(C#Cc3ccccc3F)cc2)[C@H](CO)N1C(=O)C1CCCCC1,87,3,-69,nt,nt,nt,nt
COc1cccc(-c2ccc([C@@H]3[C@H](C#N)N(C(=O)Cc4ccccc4)[C@H]3CO)cc2)c1,?,9,-32,111*,55,7,33*
CC(C)CC#Cc1cnc2c(c1)C(=O)N([C@@H](C)CO)C[C@H](C)[C@@H](CN(C)S(=O)(=O)c1cccs1)O2,69,-10,-10,nt,nt,nt,nt
O=C(Nc1ccccc1F)N1CCCCN2[C@H](CO)[C@H](c3ccc(C4=CCCC4)cc3)[C@H]2C1,103*,17,-33,92,68,14,103*
CO[C@H]1CN(C)C(=O)c2ccc(NS(=O)(=O)c3ccccc3)cc2OC[C@@H](C)NC[C@@H]1C,8,nt,28,nt,nt,nt,nt
O=C(NC1CCCC1)N1CCCCN2[C@H](CO)[C@H](c3ccc(/C=C/c4ccccc4)cc3)[C@@H]2C1,114*,-26,29,95*,100*,16,103*
CCc1nc(N2[C@H](C#N)[C@@H](c3ccccc3-c3ccccc3F)[C@@H]2CO)sc1C,nt,20,-27,nt,nt,nt,nt
CCC(=O)N1CC2(C1)CN(Cc1cccc(OC)c1)[C@H](CO)c1[nH]c3cc(OC)ccc3c12,nt,-1,-76,nt,nt,nt,nt
C[C@H]1CCCCO[C@@H](CN(C)S(=O)(=O)c2ccc(Cl)cc2)[C@@H](C)CN([C@@H](C)CO)C(=O)c2cc(NS(C)(=O)=O)ccc2O1,12,-14,-34,nt,nt,nt,nt
C[C@@H]1CN([C@H](C)CO)C(=O)Cc2cc(NC(=O)C3CCCCC3)ccc2O[C@@H]1CN(C)Cc1ccc(C(=O)Nc2ccccc2N)cc1,nt,8,-74,nt,nt,nt,nt
C/C=C/c1ccc2c(c1)O[C@H](CN(C)C(=O)Nc1ccc(C(F)(F)F)cc1)[C@H](C)CN([C@H](C)CO)S2(=O)=O,100*,7,-1,96*,90,38*,90*
CC(C)c1cn(CC[C@H]2CC[C@@H](NC(=O)C3CCCC3)[C@@H](CO)O2)nn1,nt,0,0,nt,nt,nt,nt
CNC[C@H]1Oc2ccc(NC(=O)C3CCCCC3)cc2CC(=O)N([C@@H](C)CO)C[C@H]1C,31,-1,8,nt,nt,nt,nt
C[C@@H]1CCCCO[C@H](CN(C)Cc2ccc3c(c2)OCO3)[C@H](C)CN([C@@H](C)CO)C(=O)c2cc(NC(=O)Nc3cccc4ccccc34)ccc2O1,116*,20,-78,92,103*,24,103*
Cc1noc(C)c1NC(=O)Nc1cccc2c1O[C@@H](CN(C)Cc1ccccc1)[C@@H](C)CN([C@@H](C)CO)C2=O,6,-1,22,nt,nt,nt,nt
CN1c2ccc(-c3cccc(F)c3)cc2[C@H]2[C@H](CCN2C(=O)Cc2cccnc2)[C@H]1CO,84,4,8,nt,nt,nt,nt
O=C(C1CC1)N1C[C@@H]2N[C@H](C1)C2c1ccc(/C=C/c2ccccc2)cc1 (stereo not given in full),nt,-7,1,nt,nt,nt,nt
C[C@@H]1CCCCO[C@@H](CN(C)C(=O)Nc2ccc(C(F)(F)F)cc2)[C@H](C)CN([C@H](C)CO)C(=O)c2cc(NS(=O)(=O)c3ccc(Cl)cc3)ccc2O1,?,2,-38,77,118*,-5,3
SMILES,T cruzi growth-1,C diff growth,Pf Dd2 inh,T cruzi growth-2,T cruzi growth-3,3T3 cytotox,3T3 cytotox 2
C[C@@H]1CCCCO[C@@H](CN(C)C(=O)NC2CCCCC2)[C@H](C)CN([C@@H](C)CO)C(=O)c2cc(NS(=O)(=O)c3ccc(F)cc3)ccc2O1,62,5,6,nt,nt,nt,nt
CCc1csc(N2[C@H](C#N)[C@H](c3ccc(-c4cccc(F)c4)cc3)[C@@H]2CO)n1,92,7,-40,nt,nt,nt,nt
COc1cccc(C#Cc2ccc3c(c2)[C@H]2[C@H](CCN2S(=O)(=O)c2ccccc2)[C@H](CO)N3)c1,105*,-2,-45,108*,84,14,17
C[C@@H]1CN([C@H](C)CO)C(=O)c2cc(NC(=O)Nc3cccc4ccccc34)ccc2O[C@@H](C)CCCCO[C@@H]1CN(C)Cc1ccccc1,nt,24,-66,nt,nt,nt,nt
C[C@@H]1CN([C@H](C)CO)C(=O)c2cccc(NS(=O)(=O)c3ccccc3)c2O[C@@H]1CN(C)Cc1ccc(-c2ccccc2)cc1,64,nt,-4,nt,nt,nt,nt
C[C@H]1CN([C@@H](C)CO)C(=O)c2ccccc2-c2ccccc2CO[C@@H]1CN(C)Cc1ccncc1,?,2,-3,73,7,13,11
C[C@H]1CCCCO[C@H](CN(C)Cc2ccc(C(F)(F)F)cc2)[C@@H](C)CN([C@@H](C)CO)C(=O)c2cc(NS(=O)(=O)c3cccs3)ccc2O1,113*,-3,-22,98*,107*,-14,103*
O=C(Nc1ccccc1F)N[C@@H]1CC[C@H](CCNC(=O)C2CCOCC2)O[C@@H]1CO,-2,-3,0,nt,nt,nt,nt
C[C@H]1CN([C@@H](C)CO)C(=O)c2cc(/C=C/c3ccccc3)cnc2O[C@@H]1CN(C)S(=O)(=O)c1ccc(F)cc1,83*,-5,-61,100*,71,10,12
